JMJD2A Tudor inh – blocks the human JMJD2A Tudor domain. hit rate 4.4% among 390,000. AlphaScreen JMJD2A-Tudor / H3K4me3 peptide binding. Potency, µM (doses to about 114 µM), hits mostly inhibitors. O75164; also: nearly all actives have a fitted effect of over 50% in size
BAZ2B inh – BAZ2B (human) inhibition. Q9UIF8. AlphaScreen BAZ2B-H3K14Ac peptide displacement. Potency, µM (series often up to 114 µM), usual class: inhibitors. hit rate 4.4% among 360,000; also: nearly all actives have a fitted effect of over 60% in size
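AlphaScreen displacement of biotin-H3(5-23)K14Ac peptide (50 nM final) from BAZ2B (50 nM final) in PBS pH 7.4, 0.01% Tween-20; complex preformed 30 min RT, then compounds (top 110 uM) 30 min RT, beads 20 min dark.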
HP1b binding inh – HP1-beta chromodomain-methylated histone interaction inhibition. hit rate 0.56% among 390,000. Potency, µM (series often up to 114 µM), actives largely listed as inhibitors. AlphaScreen HP1-beta / biotin-H3K9me3 peptide binding. P83916; also: nearly all actives have a fitted effect of over 70% in size
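HP1-beta protein (50 nM final) preincubated 30 min at room temperature with biotinylated H3(1-18)K9me3 peptide (50 nM) in PBS pH 7.4, 0.01% Tween-20, then compound added for 30 min. AlphaScreen streptavidin donor/nickel chelate acceptor beads (10 ug/mL final), 30 min dark, luminescence read.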
G9a inh – blocks human histone lysine methyltransferase G9a. Q96KQ7. G9a H3K9 monomethylation, AlphaScreen, 2 h. Potency, µM (top dose mostly 102 µM), usual class: inhibitors. hit rate 8.8% among 350,000. AID 504332; also: nearly all actives have a fitted effect of over 75% in size
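AlphaScreen read-out: biotin-H3K9 peptide (500 nM) methylation by 20 nM enzyme with 20 uM SAM, 2 h at room temperature after 15 min compound preincubation; anti-monomethyl H3K9 antibody plus donor/acceptor beads, 10 min dark.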
PI5P4Ka inh – blocks human PI5P4K alpha kinase activity. P48426. PI5P4Kalpha enzyme, ADP-Glo luminescence, 60 min; active compounds read low. max response, %. hit rate 1.2% among 330,000. AID 652105; active = max response of -50% or lower; inconclusive = between -30% and -50%; inactive = -30% or higher; also: value at the top dose of about 77 µM
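Single end-point luminescence (ADP-Glo) quantified ADP from PI5P4Kalpha turnover; ATP 5 microM final, 1 h at RT, 0.1% CHAPS and 0.28 mM EGTA in HEPES pH 7.4.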
PLK1 PBD inh – inhibitors of human PLK1 polo-box domain binding | hit rate 2.8% among 360,000 | Potency, µM, usual class: inhibitors | Plk1 PBD binding of FITC phosphopeptide, fluorescence polarization | AID 720504; also: series mostly up to about 57 µM; nearly all actives have a fitted effect of over 65% in size
Of the large screens only hits and unclear results are named; the others gave an inactive call. In the library only some 12% were active in any assay of this set; here they are far more common. Unless noted, calls follow the shape of the dose curve; as a rule, active = well fitted curve in the direction sought with a large enough effect; inconclusive = small, poorly fitted or top-dose-only effect, or another doubt; inactive = no such curve, though single readings can be large; an effect the other way counts as inactive or inconclusive.

CCOC(=O)[C@]12CCCC=C1N(Cc1ccc3c(c1)OCO3)C(=O)[C@H](CC(=O)N1CCC(c3ccccc3)CC1)C2	none (no result: JMJD2A Tudor inh, BAZ2B inh, HP1b binding inh, G9a inh)
O=C(OCC#CCSc1nnc(-c2cccc3ccccc23)o1)c1ccc(F)nc1	none (no result: BAZ2B inh, HP1b binding inh, G9a inh, PI5P4Ka inh, PLK1 PBD inh)
COc1ccc(C(CCN)Cc2ccccc2)cc1 (stereo not drawn)	none
COCc1cc(C)nc(SCC(=O)Nc2ccccc2C)c1C#N	HP1b binding inh inconclusive, PI5P4Ka inh inconclusive, PLK1 PBD inh 3µM
CCN(CC)c1sc(S(=O)(=O)c2ccccc2)nc1S(=O)(=O)c1ccc(C)cc1	none (no result: PI5P4Ka inh, PLK1 PBD inh)
O=C(CN1CCN(c2ccc(F)cc2)CC1)Nc1ccc2c(c1)OCCO2	none
CCOc1ccc(/C=C/C(=O)c2c(O)cc(C)oc2=O)cc1	G9a inh inconclusive
S=C(Nc1cccc(Cl)c1Cl)Nn1cnnc1	JMJD2A Tudor inh inconclusive, BAZ2B inh inconclusive, HP1b binding inh inconclusive, G9a inh 4µM, PLK1 PBD inh 17µM
COCCN1C(=O)/C(=C/c2ccc(N3CCCC3)cc2C)SC1=S	JMJD2A Tudor inh inconclusive, BAZ2B inh 8.9µM
COC(=O)CCC(=O)OC1(C)C(=O)C2=CN(CCCOC(C)C)C(c3ccc(OC)cc3)=CC2=C(Br)C1=O (stereo not drawn)	JMJD2A Tudor inh inconclusive, BAZ2B inh inconclusive, PLK1 PBD inh inconclusive
CCOC(=O)N1CCN(S(=O)(=O)c2ccc(C(=O)Nc3nnc(C4CC4)o3)cc2)CC1	JMJD2A Tudor inh 50.1µM, BAZ2B inh 22.4µM
Cc1cc(NC(=O)CSc2nnc(-c3ccc([N+](=O)[O-])cc3)o2)no1	JMJD2A Tudor inh 89.1µM, BAZ2B inh 22.4µM
C=CCNC(=S)Nc1sc2c(c1C#N)CCCC2	G9a inh 45µM
O=C1CC(=O)N(Cc2ccco2)C(=S)N1	JMJD2A Tudor inh 56µM, BAZ2B inh 20µM, G9a inh 8.9µM, PI5P4Ka inh inconclusive, PLK1 PBD inh 21µM
Cc1ccc(SCC(=O)N(C)CC(=O)Nc2cccc(F)c2)c(C)c1	PLK1 PBD inh inconclusive
NS(=O)(=O)c1ccc(N2C(=O)C(=O)/C(=C(/O)c3ccccc3)C2c2ccc(Cl)cc2)cc1 (stereo not drawn)	G9a inh 50.1µM
CC(C)n1cc(/C=N/NC(=O)COc2cccc3cccnc23)c2ccccc21	G9a inh 45µM
CCCN(CCC)C(=O)Cn1c(=O)n(-c2cccc(C(F)(F)F)c2)c(=O)c2c(C)c(C)sc21	none (no result: PI5P4Ka inh, PLK1 PBD inh)
Cc1cc(O)c(C(=O)/C=C/c2ccc(C(C)C)cc2)c(=O)o1	PI5P4Ka inh -62.7
Cc1cccc(/N=C2/NC(=O)C(Cc3ccccc3)S2)n1 (stereo not drawn)	PLK1 PBD inh 30µM
COc1cccc(CN2CCNC(=O)C2CC(=O)NCC2CCOCC2)c1 (stereo not drawn)	G9a inh 50.1µM
CC(c1ccccc1)C1OCC(C[N+]2(C)CCCCC2)O1 (stereo not drawn)	JMJD2A Tudor inh 56.2µM, HP1b binding inh inconclusive, G9a inh inconclusive
Cc1cc(F)ccc1NC(=O)C1CCN(C(=O)c2cnn(-c3ccccc3)c2-n2cccc2)CC1	none (no result: PI5P4Ka inh, PLK1 PBD inh)
CCc1nc(NCc2ccccn2)c2oc3ccccc3c2n1	BAZ2B inh inconclusive, G9a inh 25.1µM
CC(=O)c1ccc(NC(=S)Nc2ccc3cn[nH]c3c2)cc1	G9a inh 44.7µM, PLK1 PBD inh 29.9µM
CCN(Cc1cnn(C)c1)C(=O)c1cc(COc2ccc(F)cc2F)on1	none
COc1ccc(NC(=O)CC2C(=O)N(c3ccc(F)cc3)C(=O)N2Cc2ccco2)cc1 (stereo not drawn)	none (no result: PI5P4Ka inh, PLK1 PBD inh)
